# This is a sample that favours compounds with a hit; in the whole collection about 9% have one here.
# HPGD block – HPGD (human) dehydrogenase inhibition; P15428; purified HPGD, NADH fluorescence kinetic, PGE2 substrate; Potency, µM, usual class: inhibitors; hit rate 4.3% among 150,000; AID 894; active means well fitted inhibition curve with a large enough effect, not every such curve was filed as active; inconclusive means small, poorly fitted or top-dose-only effect, or another doubt; inactive means no such curve, though single readings can be large or run the other way
#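 20 nM HPGD preincubated 15 min at room temperature with compound in 50 mM Tris-HCl pH 8, 0.01% Tween 20. Started with 1 mM NAD+ and 30 uM prostaglandin E2; NADH fluorescence (360/450 nm) read 5 times over 30-s intervals, last minus first.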
# Lamin A splicing – changes lamin A minigene splicing in HeLa cells. HeLa LMNA splicing GFP/RFP minigene ratio, 48 h. Potency, µM (highest dose often 46.1 µM), usual class: inhibitors. hit rate 0.01% among 200,000; active means well fitted inhibition curve with a large enough effect in the signal ratio, with a control signal flat, not every such curve was filed as active; inconclusive means small, poorly fitted or top-dose-only effect, or effect the other way, or a change in a side signal; the % refers to the signal ratio
#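 S3 HeLa stable clones carrying a lamin A-EGFP splicing minigene plus DsRed2 were seeded at 600 cells/well in Opti-MEM with 2% FBS, pin-dosed and incubated 48 h at 37°C. Acumen cytometry (488 nm) gave the GFP/RFP total-intensity ratio.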
# IMPase Li cell – cell-permeable IMPase inhibitors with lithium potentiation. CHO-M1 cells, IP1 TR-FRET (IP-One), carbachol + lithium. Potency, µM (series often up to 59.4 µM), actives largely listed as inhibitors. hit rate 0.35% among 210,000. AID 1457;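 further: IP1 builds up when IMPase is blocked and the TR-FRET signal falls; nearly all actives have a fitted effect of over 50% in size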
#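 Concentration–response in CHO-M1 cells, lithium-potentiated; 30 min at 37C. IP1 detected by competitive TR-FRET after 10 min lysis at RT. Hill-fitted AC50.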
# ALDH1A1 inh – ALDH1A1 (human) enzyme inhibition. P00352. Purified ALDH1A1, NADH fluorescence, propionaldehyde substrate. Potency, µM (top dose mostly 75.3 µM), usual class: inhibitors. hit rate 7.3% among 220,000. AID 1030; active means well fitted inhibition curve with a large enough effect, not every such curve was filed as active; inconclusive means small, poorly fitted or top-dose-only effect, or another doubt; inactive means no such curve, though single readings can be large or run the other way
# Target sequence (P00352 whole entry, looked up): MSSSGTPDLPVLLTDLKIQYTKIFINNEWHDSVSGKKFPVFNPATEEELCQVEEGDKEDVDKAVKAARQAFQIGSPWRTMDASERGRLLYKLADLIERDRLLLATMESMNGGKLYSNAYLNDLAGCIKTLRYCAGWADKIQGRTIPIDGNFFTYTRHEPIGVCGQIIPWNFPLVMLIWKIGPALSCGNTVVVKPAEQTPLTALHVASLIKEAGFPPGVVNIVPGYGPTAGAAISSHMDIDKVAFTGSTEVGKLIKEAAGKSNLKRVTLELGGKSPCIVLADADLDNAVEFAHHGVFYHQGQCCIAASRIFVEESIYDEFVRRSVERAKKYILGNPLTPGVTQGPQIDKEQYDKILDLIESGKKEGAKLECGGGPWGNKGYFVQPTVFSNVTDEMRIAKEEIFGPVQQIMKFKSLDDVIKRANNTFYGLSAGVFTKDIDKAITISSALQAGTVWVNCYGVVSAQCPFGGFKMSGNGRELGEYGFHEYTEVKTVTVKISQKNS
# Luc counter – Kinase-Glo luciferase inhibition (counter-screen). Q27757. Kinase-Glo luciferase, ATP luminescence, 8 min. Potency, µM (titrated, usually from 38.3 µM), hits mostly inhibitors. hit rate 0.28% among 200,000; further: nearly all actives have a fitted effect of over 60% in size
#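 Substrate mix (final 50 mM imidazole pH 7.2, 50 mM KCl, 7 mM MgCl2, 10 uM ATP, 0.01% Tween 20, 0.05% BSA) plus pin-tool compound, then Kinase-Glo detection mix; 8 min ambient, luminescence read.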
# Numbers stand for hits; - = inactive; ? = inconclusive; . = no result given; ! = not active in a repeat; [ ] = another dose, or the depositor's remark. Unless noted, the call rests on the fitted dose curve; in most records, active means well fitted curve in the direction sought with a large enough effect; inconclusive means small, poorly fitted or top-dose-only effect, or another doubt; inactive means no such curve, though single readings can be large; an effect the other way counts as inactive or inconclusive.
SMILES,HPGD block,Lamin A splicing,IMPase Li cell,ALDH1A1 inh,Luc counter
Cc1cc(-c2ccc(N=Nc3ccc4c(S(=O)(=O)O)cc(S(=O)(=O)O)c(N)c4c3O)c(C)c2)ccc1N=Nc1ccc2c(S(=O)(=O)O)cc(S(=O)(=O)O)c(N)c2c1O,5µM,.,-,?,10µM
Cc1ccc(S(=O)(=O)NCC(=O)OCC(=O)c2ccc(Br)s2)cc1,-,-,10µM,?,-
COc1cc2c(cc1O)CCC1C2CC[C@@]2(C)C1CC[C@@H]2O (stereo partly drawn),-,.,-,-,-
O=C(CSc1ccc(-c2nc3ccccc3[nH]2)cn1)Nc1ccc(S(=O)(=O)NC2CC2)cc1,?,-,-,?,-
COc1cc(/C=N/NC(=S)Nc2cccc(S(=O)(=O)N(C)C)c2)cc(OC)c1O,-,?,-,22µM,-
O=C(Cc1ccc(F)cc1)Nc1cccc(-c2cn3c(n2)SCC3)c1,.,?,-,-,-
Cc1ccc(Sc2ccc(/C=N/O)cc2[N+](=O)[O-])cc1,-,?,-,-,-
Nc1ccc(Nc2nc(-c3ccncc3)cs2)cc1,-,?,-,22µM,-
Cc1ccc(/C=C(\NC(=O)c2ccccc2)C(=O)NCCc2ccccn2)o1,-,-,-,22µM,-
COC(=O)C1=C(C(=O)OC)[C@@H]2N(C)c3ccccc3[C@@]23C[C@@H](C(=O)OC)N(S(=O)(=O)c2c(C)noc2C)C3=N1,-,-[9.22 µM],-,-[13.5 µM],-[7.66 µM]
COc1ccc(-c2cn3c(C)c(C(=O)Nc4cc(NC(C)=O)ccc4OC)sc3n2)cc1,?,?,4.5µM,?,-
Cc1c(C(=O)N2CCOCC2)sc(NC(=O)Cc2ccccc2)c1C#N,.,-,-,-,-
O=C(N/N=C/C=C/c1ccco1)c1cccnc1,-,-,-,?,-
COCCCNC(=O)c1ccc(N2CCOCC2)c(NS(=O)(=O)c2ccc(OC)cc2)c1,-,-,-,?,-
Cc1noc(C)c1C(=O)N1CCCC(C(=O)c2cccc(OC(C)C)c2)C1 (stereo not drawn),.,-,-,-,-
COc1ccc(-c2noc(-c3ccc(Cl)cc3[N+](=O)[O-])n2)cc1OC,18µM,-,-,-,-
Cc1ccccc1OCc1nc2ccccc2[nH]1,.,.,-,-,12.6µM
S=c1[nH]nc(CCc2ccc(Cl)cc2)o1,-,-,-,?,-
OB(O)c1ccc(Cl)s1,-,.,-,-,-
CCCc1[nH]nc2c1C(c1cccnc1)C(C#N)=C(N)O2 (stereo not drawn),-,-,.,14.1µM,-
Cc1cc2c(c(=O)n1CC1CCCO1)C(c1ccc3c(c1)OCO3)C(C#N)=C(N)O2 (stereo not drawn),-,-,-,11.2µM,-
O=C(O)C12CC3CC(C1)CC(n1ncc(NCc4ccccc4)c(Cl)c1=O)(C3)C2,.,?,-,?,-
N/C(CC(=O)Nc1cc(C(F)(F)F)ccc1Cl)=N\O,-,.,-,28.2µM!,-[7.66 µM]
CCOC(=O)N1CCC(=NNS(=O)(=O)c2cccc([N+](=O)[O-])c2)CC1,-,-,-,10µM,-
CCOC(=O)N1CCC2(CC1)OC(=O)C(C)=C2C(=O)NCc1ccc(C)cc1,.,-,.,.,.
SMILES,HPGD block,Lamin A splicing,IMPase Li cell,ALDH1A1 inh,Luc counter
N#Cc1c(NC(=O)c2cc(-n3cnnc3)ccc2Cl)sc2c1CCCC2,-,?,?,13µM,-
Cc1ccc(-c2nnc3n2N=C(c2ccccc2)CS3)cc1,-,?,-,?,-
CCOc1ccc(CN(C)CCc2ccccn2)cc1,.,.,-,?,-
CN1CCN(c2ncnc3ccc(-c4ccccc4Cl)cc23)CC1,.,?,-,?,.
CC1CCCN(C(c2cccs2)c2nnnn2Cc2ccccc2)C1 (stereo not drawn),-,-,-,3.2µM,-
CCOCCCNC(=O)C(c1ccccc1)N1Cc2ccccc2C1=O (stereo not drawn),.,-,.,.,.
CC(C)OCCCNC(=O)c1ccc2c(=O)n(Cc3ccc4c(c3)OCO4)c(=S)[nH]c2c1,.,.,-,-,-
O=C(Nc1ccc(S(=O)(=O)Nc2nccs2)cc1)C1CC(=O)N(c2ccccc2)C1 (stereo not drawn),.,-,-,?,-
COc1ccc2c(c1)O[C@@H](c1cccc(C(F)(F)F)c1)[C@H](OC(=O)NCc1ccc3c(c1)OCO3)C2=O,-,.,-,-,-
Cc1ccc(NC(=O)c2cc(C)n(-c3cccc(C)c3)c2C)cc1,25.1µM,?,-,?,-
O=C(Cc1ccccc1)NNC(=S)Nc1ccccc1,.,-,-,-,-
O=S(=O)(O)c1ccc2c(N=Nc3c(O)ccc4ccccc34)cccc2c1,-,.,-,-[13.5 µM],-[7.66 µM]
O=C(NCCc1ccc(Cl)cc1)c1cccs1,.,.,-,-,-
CCCCOC(=O)c1ccc(NC(=S)NC(=O)c2c(Br)c(C)nn2C)cc1,-,-,-,4µM,-
Cc1ccc(-n2c(C)cc(C3N=C(N)Nc4nc5ccccc5n43)c2C)c(C)c1 (stereo not drawn),-,-,-,12.6µM,-
COc1ccccc1C(=O)C1CCCN(C(=O)c2cc(C(C)C)no2)C1 (stereo not drawn),.,?,-,-,-
Cc1sc2ncnc(SCC(=O)NCC(C)C)c2c1C,16µM,-,-,-,-
Cc1snc(SCC(=O)c2ccc([N+](=O)[O-])cc2)c1C#N,.,.,-,2.82µM,-
Cc1ccc(NC(=O)c2ccc(N3CCOCC3)c([N+](=O)[O-])c2)cc1S(=O)(=O)N1CCOCC1,-,?,-,?,-
Nc1ccc(SC(F)(F)F)cc1,.,-,-,20µM,-
CCOc1ccc(N(C(=O)CNC(=O)c2cccs2)C(C(=O)NCC2CCCO2)c2ccc(OC)c(OC)c2)cc1 (stereo not drawn),.,.,-,-,-
Cc1ccc(C(=O)/C=C/NCc2ccc(F)cc2)cc1,-,-,-,14µM,-
CCOc1ccc(N2CC(NC(=O)C3CC3)CC2=O)cc1 (stereo not drawn),.,-,.,.,.
C#CC1(O)CC(C)N(C)C(C)C1 (stereo not drawn),-,-,-,?,-
FC(F)(F)c1cc(CN2CCCC3(CCNCC3)C2)cc(C(F)(F)F)c1,-,.,-,-,-
SMILES,HPGD block,Lamin A splicing,IMPase Li cell,ALDH1A1 inh,Luc counter
CN(C(=O)c1ccc(-c2nn(C)c(=O)c3ccccc23)cc1)c1ccccc1,7.94µM,-,-,-,-
CCOC(=O)C1CCCN(C2CC(=O)N(c3ccc(C)c(C)c3)C2=O)C1 (stereo not drawn),-,-,-,10µM,-
N#CCC(=O)Nc1cc(C(F)(F)F)ccc1N1CCOCC1,.,?,-,-,-
Cn1c(=O)n(CCCc2ccccc2)c(=O)c2c1nc1n2CCN1c1ccccc1,.,-,.,.,.
N/C(=N\OC(=O)c1ccco1)c1ccc(Br)cc1,-,?,-,3.16µM,-
Cc1cnc(CNc2nc(-c3ccc(C(=O)N(C)C)cc3)nc3ccccc23)cn1,14µM,-,-,-,-
O=C(CSc1nnc(SCc2ccccc2)s1)NNC(=S)Nc1ccccc1,10µM,-,-,3.16µM,-
O=C(CCl)c1ccc(Cc2ncc(C(F)(F)F)cc2Cl)s1,-,-,-,0.708µM,-

# Source: PubChem (National Center for Advancing Translational Sciences (NCATS))
